# Assay results reported in ChEMBL document CHEMBL1157539, “Thousands of chemical starting points for antimalarial lead identification” (Nature, 2010).
# Experiments:
# Assay type in all cases: functional
# Plasmodium falciparum [1] = assay: GSK_TCMDC: Inhibition of Plasmodium falciparum 3D7 in whole red blood cells, using parasite LDH activity as an index of growth. Test compounds present at 2uM
# Plasmodium falciparum [2] = assay: GSK_TCMDC: Inhibition of Plasmodium falciparum Dd2 in whole red blood cells, using parasite LDH activity as an index of growth. Test compounds present at 2uM
# HepG2 = assay: GSK_TCMDC: Percent inhibition of human HepG2 cell line. Test compounds present at 10uM.
Structure (SMILES),Inhibition (Plasmodium falciparum [1]),Inhibition (Plasmodium falciparum [2]),Inhibition (HepG2)
Oc1cccc(-c2nc(-c3ccccc3)c(-c3ccc(Oc4ccc(-c5[nH]c(-c6cccc(O)c6)nc5-c5ccccc5)cc4)cc3)[nH]2)c1,91%,96%,6%
Cc1cc(N[C@@H](Cc2ccccc2)C(=O)NCc2cccs2)nc(NCCc2ccccn2)n1.O=C(O)C(F)(F)F,93%,49%,0%
Cl.Oc1ccc2[nH]c(-c3cccs3)nc2c1CN1CCC(N2CCCC2)CC1,100%,13%,6%
Cc1nnsc1C(=O)Nc1cccc(-c2csc(-c3nc4ccccc4[nH]3)c2)c1,94%,50%,51%
COCCn1ccc2c3c(N)nc(N)nc3ccc21,93%,29%,43%
OC(c1ccccc1)C1CN(Cc2ccccc2)CCC1(O)c1ccccc1 (centres undefined),91%,82%,4%
CC1(C)N=C(N)N=C(N)N1c1cccc(I)c1.Cl,95%,85%,68%
N/C(=N\c1cccc(Cc2ccccc2)n1)NCc1ccccc1,85%,52%,57%
COc1ccc(CNCc2ccccc2)cc1-c1cccc(S(=O)(=O)NCCN2CCCC2)c1.O=C(O)C(F)(F)F,98%,36%,37%
CC(=O)Nc1cc(C(=O)Nc2ccc(C3=NCCN3)cc2)ccc1C(=O)Nc1ccc(C2=NCCN2)cc1.Cl,96%,92%,12%
Cc1cc(OCCCN2CCC(NS(=O)(=O)c3cc(Br)c(Cl)s3)CC2)c2ccccc2n1,95%,39%,5%
CC(CN1CCN(C)CC1)C(=O)Nc1cccc(-c2ccc(-c3nc4cc(F)ccc4[nH]3)cc2)c1 (centres undefined),100%,98%,10%
CN1CCC(N2CCC(Oc3cccc(C(=O)NCCCC4CCCC4)c3)CC2)CC1,100%,48%,41%
Nc1ncc(-c2ccsc2)c2ccc(-c3cc(NCc4ccccc4)ncn3)cc12,100%,86%,0%
O=C(COc1ccccc1)N(Cc1ccc(-c2ccc(CNC3Cc4ccccc4C3)cc2)cc1)C1CCNCC1.O=C(O)C(F)(F)F,100%,8%,26%
Cc1[nH]c2ccccc2c1C1CCN(CCCCNC(=O)c2ccc(-c3ccc(C#N)cc3)cc2)CC1,100%,97%,19%
O=C(O)C(F)(F)F.O=[N+]([O-])c1cccc(CNC2CCN(Cc3ccc4ccccc4c3)CC2)c1,100%,22%,12%
CCCCCCCN1CC[C@@H](C[C@H](N)Cc2ccnc3ccc(OC)cc23)[C@@H](CC)C1.O=C(O)C(=O)O,91%,51%,33%
N=c1c2nc(-c3c(F)cccc3Cl)[nH]c(=O)c2[nH]c(=O)n1-c1ccccc1,95%,0%,52%
N#Cc1cccc(NC(=O)c2cccc(S(=O)(=O)NC3CCN(CC4CCCCC4)C3)c2)c1.O=C(O)C(F)(F)F (centres undefined),100%,27%,29%
CC(C)[C@@H](C(=O)NCc1cccc(C(F)(F)F)c1)N1C(=O)CCC1C(=O)Nc1ccc([N+](=O)[O-])cc1 (some centres undefined),94%,2%,0%
NC(=O)c1cc2nc(NC3CCC3)nc(Nc3cccc4[nH]ncc34)c2[nH]1.O=CO,100%,62%,9%
CC(C)CCNC(=O)c1cnc2c(O)cccc2c1Nc1cccc(NC(=O)c2ccc(F)cc2)c1.O=C(O)C(F)(F)F,93%,43%,51%
CCOc1ccc2c(=NN=Cc3cc(OC)c(OC)cc3OC)cc(C)[nH]c2c1,100%,97%,24%
CCCn1c(O)nnc1SCC(=O)Nc1cc(Cl)ccc1Cl,88%,53%,0%
CC(C)CCNC(=N)Nc1ccc(OCCCCCOc2ccc(NC(=N)NCCC(C)C)cc2)cc1,85%,67%,14%
CCCCCCOc1ccccc1C(=O)NCCOc1ccc(Cl)cc1,84%,37%,16%
CC12CCC(=O)N1C(C(=O)Nc1cccc(C(=O)Nc3cccc(C(F)(F)F)c3)c1)CS2 (centres undefined),92%,89%,6%
